Values without a mark were called inactive. Inconclusive results are not listed. A call without a number means that no potency is given here. The source made the active and inactive calls. Unless noted, calls follow the shape of the dose curve; as a rule, active = well fitted curve in the direction sought with a large enough effect; inconclusive = small, poorly fitted or top-dose-only effect, or another doubt; inactive = no such curve, though single readings can be large; an effect the other way counts as inactive or inconclusive.
Columns and labels:
[1] = Confirmation and Secondary Assay for Modulators of Hemoglobin Beta Chain Splicing at IVS2 654 locus (AID 910);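 also: HeLa cells stably carrying EGFP split by mutant beta-globin IVS2-654 intron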
Outline: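 HeLa cells stably expressing EGFP interrupted by β-globin IVS2-654 intron, seeded overnight in Opti-MEM/2% FCS, then treated 2 days at 37 °C. Restored splicing read as total peak GFP intensity per well by laser scanning cytometry (488 nm excitation, 500–520 nm emission); 500 nM antisense PNA as control.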

[2] = Confirmation and Secondary Assay for Modulators of Hemoglobin Beta Chain Splicing at IVS2 705 locus (AID 930);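 also: HeLa cells stably expressing the EGFP-705 splicing reporter; GFP fluorescence per well restored by corrected splicing of the IVS2-705 intron in EGFP; series mostly up to about 46 µM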
Outline: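 Assay measures total GFP intensity per well in HeLa EGFP-705 cells after 2 days with compound; mis-splicing normally truncates EGFP, so fluorescence indicates corrected splicing.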

[3] = target: Guanine nucleotide-binding protein G(i) subunit alpha-1 (Homo sapiens) (UniProt P63096); experiment: qHTS Assay for Inhibitors of RGS12 GoLoco Motif Activity (Green Fluorophore) (AID 879);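 also: negative values mean loss of peptide binding seen as reduced polarization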
Chain of Guanine nucleotide-binding protein G(i) subunit alpha-1 (Homo sapiens) (P63096 whole entry, looked up): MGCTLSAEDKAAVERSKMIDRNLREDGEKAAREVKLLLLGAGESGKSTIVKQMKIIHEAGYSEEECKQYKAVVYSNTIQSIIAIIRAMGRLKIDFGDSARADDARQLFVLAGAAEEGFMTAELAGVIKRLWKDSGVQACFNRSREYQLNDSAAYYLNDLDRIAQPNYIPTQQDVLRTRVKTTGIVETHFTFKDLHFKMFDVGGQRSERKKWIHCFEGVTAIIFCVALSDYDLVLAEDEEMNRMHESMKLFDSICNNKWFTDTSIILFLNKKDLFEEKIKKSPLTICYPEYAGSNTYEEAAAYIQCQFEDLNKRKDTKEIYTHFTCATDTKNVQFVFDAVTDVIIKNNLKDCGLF
Outline: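 Fluorescence polarization assay: 50 nM Gαi1 with 10 nM FITC-labeled RGS12 GoLoco peptide in 10 mM Tris pH 7.5, 150 mM NaCl, 0.1 mM GDP, 0.05% NP40, 10 min at room temperature with compound.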

[4] = qHTS Assay for Identification of Small Molecule Agonists for Hypoxia Response Element Signaling Pathway (AID 914; active = well fitted activation curve with a large enough effect in the signal ratio, with a control signal flat, not every such curve was filed as active; the % refers to the signal ratio); details: ME-180 (cervical carcinoma) HRE-bla reporter, beta-lactamase ratio, CoCl2, 17 h; hits give high values
Outline: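 Compounds in a titration series were added to ME-180 reporter cells alongside an EC50 level of CoCl2. After 17 hours, beta-lactamase activity was read as the 460nm/530nm emission ratio of CCF4, giving AC50 values.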

[5] = qHTS Assay for Identification of Small Molecule Antagonists for Thrombopoietin (TPO) Signaling Pathway (AID 918); details: TPO-dependent cell signaling reporter, antagonist mode; also: potency is read from the fitted curve at half-maximal effect; nearly all actives have a fitted effect of over 60% in size
Outline: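 Murine Ba/F3 cells stably expressing human TPO receptor and a Glycoprotein IIb promoter–luciferase reporter were IL-3-starved overnight, treated with compounds plus TPO (26 pM final, its EC50) for 24 hrs at 37 C, then read by luminescence.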

[6] = target: Pyruvate kinase (Leishmania mexicana) (UniProt Q27686); experiment: qHTS Validation Assay for Inhibitors of Leishmania Mexicana Pyruvate Kinase (AID 945)
Chain of Pyruvate kinase (Leishmania mexicana) (Q27686 2-499 E452W): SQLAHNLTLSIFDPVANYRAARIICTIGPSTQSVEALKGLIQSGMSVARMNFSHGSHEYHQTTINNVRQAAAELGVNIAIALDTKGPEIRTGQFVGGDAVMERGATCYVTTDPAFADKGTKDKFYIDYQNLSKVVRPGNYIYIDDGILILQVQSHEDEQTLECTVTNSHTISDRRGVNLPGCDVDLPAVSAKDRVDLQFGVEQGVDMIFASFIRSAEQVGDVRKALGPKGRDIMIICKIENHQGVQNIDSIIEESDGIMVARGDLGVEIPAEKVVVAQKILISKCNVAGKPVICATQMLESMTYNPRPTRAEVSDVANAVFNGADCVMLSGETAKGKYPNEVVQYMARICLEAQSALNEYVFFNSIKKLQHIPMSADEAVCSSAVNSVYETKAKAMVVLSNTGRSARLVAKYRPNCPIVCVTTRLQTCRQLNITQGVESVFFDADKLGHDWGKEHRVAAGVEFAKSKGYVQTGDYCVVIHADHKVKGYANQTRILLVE
Outline: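 Pyruvate kinase activity of E451W LmPYK (0.2 nM) was followed as ATP output after 1 h at room temperature with 0.5 mM PEP and 0.1 mM ADP, detected by PKLight luminescence.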

[7] = target: Cytochrome P450 3A4 (Homo sapiens) (UniProt P08684); experiment: qHTS Assay for Inhibitors and Substrates of Cytochrome P450 3A4 (AID 884); also: potency is read from the fitted curve at half-maximal effect; nearly all actives have a fitted effect of over 50% in size
Chain of Cytochrome P450 3A4 (Homo sapiens) (P08684 whole entry, looked up): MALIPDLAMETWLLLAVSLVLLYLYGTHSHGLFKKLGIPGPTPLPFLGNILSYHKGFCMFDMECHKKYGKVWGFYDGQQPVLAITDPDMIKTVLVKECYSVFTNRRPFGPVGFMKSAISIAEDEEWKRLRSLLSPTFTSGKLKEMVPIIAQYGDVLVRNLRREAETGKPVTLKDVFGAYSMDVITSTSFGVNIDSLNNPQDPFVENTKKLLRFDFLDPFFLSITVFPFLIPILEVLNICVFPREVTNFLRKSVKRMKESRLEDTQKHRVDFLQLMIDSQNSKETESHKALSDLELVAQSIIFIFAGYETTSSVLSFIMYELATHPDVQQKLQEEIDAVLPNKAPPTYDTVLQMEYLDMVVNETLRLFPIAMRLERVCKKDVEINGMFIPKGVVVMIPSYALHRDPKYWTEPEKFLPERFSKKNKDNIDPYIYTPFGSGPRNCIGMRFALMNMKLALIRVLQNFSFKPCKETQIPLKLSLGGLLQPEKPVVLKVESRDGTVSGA
Outline: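 20 nM human CYP3A4 with 25 uM Luciferin-PPXE (at KM) in 200 mM KPO4, preincubated 10 min with compound; NADPH regeneration started a 60 min RT reaction. Luciferin detected by luminescence, normalized to 57 uM ketoconazole as full inhibition.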

[8] = target: Cytochrome P450 3A4 (Homo sapiens) (UniProt P08684); experiment: qHTS Assay for Activators of Cytochrome P450 3A4 (AID 885); also: nearly all actives have a fitted effect of over 65% in size
Outline: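 Human CYP3A4 (20 nM) with Luciferin-PPXE at 25 uM (its KM) in 200 mM KPO4; 10 min compound preincubation, then NADPH regeneration and 60 min reaction at RT. Luciferin read by luminescence; normalized to 57 uM ketoconazole full inhibition.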

[9] = qHTS Assay for Identification of Small Molecule Agonists for Thrombopoietin (TPO) Signaling Pathway (AID 917)
Outline: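 We measured Glycoprotein IIb promoter–luciferase output in IL-3-starved Ba/F3 murine cells expressing the human TPO receptor after 24 hrs at 37 C with compounds and 26 pM TPO.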

[10] = MultiTox-Fluor Cytotoxicity Assay - LYMP1-001 - Dead Cells (AID 946);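 also: potency is read from the fitted curve at half-maximal effect; cells exposed to compound for 16 h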
Outline: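 LYMP1-001 lymphoblastoid cells (2500/well) treated 16 h at 37 C. Dead-cell protease cleavage of bis-AAF-R110 read at Ex/Em 485/520. Normalized to DMSO and 15 uM tetraoctylammonium bromide; AC50 from Hill fits.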

[11] = target: Muscarinic acetylcholine receptor M1 (Rattus norvegicus) (UniProt P08482); experiment: qHTS Assay for Antagonists of Acetylcholine Muscarinic M1 Receptor: Measurement of IP-One Response (AID 944); also: nearly all actives have a fitted effect of over 75% in size
Chain of Muscarinic acetylcholine receptor M1 (Rattus norvegicus) (P08482 whole entry, looked up): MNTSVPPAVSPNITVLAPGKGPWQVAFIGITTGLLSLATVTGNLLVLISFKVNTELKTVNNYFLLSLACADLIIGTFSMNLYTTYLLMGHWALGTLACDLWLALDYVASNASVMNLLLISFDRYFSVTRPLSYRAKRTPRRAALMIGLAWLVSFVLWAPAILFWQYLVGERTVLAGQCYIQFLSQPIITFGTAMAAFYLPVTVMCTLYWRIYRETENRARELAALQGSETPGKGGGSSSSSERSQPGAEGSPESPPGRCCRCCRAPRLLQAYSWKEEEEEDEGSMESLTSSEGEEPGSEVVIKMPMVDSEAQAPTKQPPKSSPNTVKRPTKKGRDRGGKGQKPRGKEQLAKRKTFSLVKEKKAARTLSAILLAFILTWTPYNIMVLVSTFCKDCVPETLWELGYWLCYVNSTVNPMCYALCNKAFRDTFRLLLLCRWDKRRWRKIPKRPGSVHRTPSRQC
Outline: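 CHO cells expressing rat M1 receptor, recovered overnight, were pre-incubated 10 min with compound, then stimulated 30 min with carbachol at EC80 (200 nM) in LiCl-containing buffer, pH 7.4. IP1 accumulation was read by HTRF (620/665 nm).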

[12] = target: Cytochrome P450 2C9 (Homo sapiens) (UniProt P11712); experiment: qHTS Assay for Inhibitors and Substrates of Cytochrome P450 2C9 (AID 883); also: potency is read from the fitted curve at half-maximal effect; nearly all actives have a fitted effect of over 60% in size
Chain of Cytochrome P450 2C9 (Homo sapiens) (P11712 whole entry, looked up): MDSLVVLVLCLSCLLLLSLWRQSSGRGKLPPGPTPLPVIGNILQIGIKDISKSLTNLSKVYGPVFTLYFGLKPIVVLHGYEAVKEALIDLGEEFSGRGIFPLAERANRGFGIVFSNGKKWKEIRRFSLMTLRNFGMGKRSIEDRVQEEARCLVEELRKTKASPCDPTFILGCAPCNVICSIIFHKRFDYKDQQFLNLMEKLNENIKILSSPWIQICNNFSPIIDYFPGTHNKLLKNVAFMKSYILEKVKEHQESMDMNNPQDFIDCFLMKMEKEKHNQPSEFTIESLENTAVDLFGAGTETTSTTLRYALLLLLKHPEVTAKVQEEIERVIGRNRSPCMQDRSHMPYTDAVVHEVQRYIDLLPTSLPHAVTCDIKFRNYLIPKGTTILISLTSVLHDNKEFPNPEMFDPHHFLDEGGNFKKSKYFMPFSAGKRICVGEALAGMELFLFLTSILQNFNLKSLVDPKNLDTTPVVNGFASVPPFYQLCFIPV
Outline: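 10nM CYP2C9 + 100uM Luciferin-H (=KM), 25mM KPO4; cpd 10 min 37C; NADPH regen, 60 min 37C; stop/detect with P450 Glo-Buffer 20 min; luminescence. Norm. to 57uM sulphaphenazole as full inhibition.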

[13] = target: Cytochrome P450 2D6 (Homo sapiens) (UniProt P10635); experiment: qHTS Assay for Inhibitors and Substrates of Cytochrome P450 2D6 (AID 891); also: potency is read from the fitted curve at half-maximal effect; nearly all actives have a fitted effect of over 60% in size
Chain of Cytochrome P450 2D6 (Homo sapiens) (P10635 whole entry, looked up): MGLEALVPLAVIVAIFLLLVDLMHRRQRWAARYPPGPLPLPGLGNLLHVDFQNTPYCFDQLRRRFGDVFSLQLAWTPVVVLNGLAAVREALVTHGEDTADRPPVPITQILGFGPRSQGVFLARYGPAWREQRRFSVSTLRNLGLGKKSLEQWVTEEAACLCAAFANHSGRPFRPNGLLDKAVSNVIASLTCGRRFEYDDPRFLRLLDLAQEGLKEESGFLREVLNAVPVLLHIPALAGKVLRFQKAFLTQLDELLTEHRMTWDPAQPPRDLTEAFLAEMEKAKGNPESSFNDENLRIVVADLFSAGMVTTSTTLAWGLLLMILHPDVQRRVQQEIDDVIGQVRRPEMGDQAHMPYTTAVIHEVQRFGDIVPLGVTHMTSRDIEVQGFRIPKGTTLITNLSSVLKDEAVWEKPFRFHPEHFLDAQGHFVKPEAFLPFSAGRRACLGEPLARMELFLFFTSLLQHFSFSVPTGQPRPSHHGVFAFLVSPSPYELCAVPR
Outline: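 Human CYP2D6 (5 nM) with 30 uM Luciferin-ME EGE (at Km) in 100 mM KPO4, compound preincubated 10 min, then NADPH regeneration system for 60 min at room temperature. Luciferin read by luminescence; normalized to 1.43 uM quinidine.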

[14] = target: Muscarinic acetylcholine receptor M1 (Rattus norvegicus) (UniProt P08482); experiment: qHTS Assay for Antagonists of Acetylcholine Muscarinic M1 Receptor: Kinetic Measurement of Intracellular Calcium Response (AID 943);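 also: Fluo-4 calcium signal as peak divided by basal fluorescence over 4 min; series mostly up to about 35 µM; nearly all actives have a fitted effect of over 75% in size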
Outline: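 CHO cells stably expressing rat M1 were loaded with no-wash Fluo-4 dye for 1 h at 37C, pre-incubated 10 min with compound, then challenged with EC80 carbachol (100 nM final); kinetic calcium read 4 min, peak/basal ratio.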

SMILES: Cc1cccc(C)c1OCC(C)N (centres undefined)
- outcome [1]: inactive
- outcome [2]: inactive

SMILES: CC(C)(C)c1ccc(C(O)CCCN2CCC(C(O)(c3ccccc3)c3ccccc3)CC2)cc1 (centres undefined)
- outcome [3]: inactive
- activation [4]: 3.01%
- Potency [5]: 2.51 µM (active)
- Potency [6]: inactive

SMILES: O=C1C(Cl)=C(NCCN2CCOCC2)C(=O)c2ncccc21
- Potency [7]: 2.51 µM (active)
- outcome [8]: inactive

SMILES: NC(N)=Nc1nc(CSCC/C(N)=N/S(N)(=O)=O)cs1
- outcome [3]: inactive
- Potency [9]: inactive
- Potency [6]: inactive

SMILES: CC(C)NCC(O)COc1cccc2[nH]ccc12 (centres undefined)
- outcome [3]: inactive
- outcome [1]: inactive
- Potency [9]: inactive
- outcome [2]: inactive
- Potency [6]: inactive

SMILES: CC/C(=C(\c1ccccc1)c1ccc(OCCN(C)C)cc1)c1ccccc1
- outcome [3]: inactive
- outcome [1]: inactive
- Potency [5]: 10 µM (active)
- outcome [2]: inactive
- Potency [6]: inactive
- Potency [10]: 50.1 µM (active)

SMILES: COc1ccc(C2Sc3ccccc3N(CCN(C)C)C(=O)C2OC(C)=O)cc1 (centres undefined)
- outcome [1]: inactive
- outcome [2]: inactive

SMILES: CCN(CC)CCNC(=O)c1ccc(N)cc1
- outcome [3]: inactive
- outcome [1]: inactive
- Potency [9]: inactive
- outcome [2]: inactive
- outcome [11]: inactive
- Potency [6]: inactive

SMILES: O=c1cc(-c2ccccc2)oc2cc(O)c(O)c(O)c12
- Potency [12]: 5.01 µM (active)
- outcome [8]: inactive
- Potency [13]: 31.6 µM (active)
- outcome [1]: inactive

SMILES: C[N+](C)(C)CC(=O)O
- outcome [3]: inactive
- Potency [9]: inactive
- outcome [14]: inactive
- outcome [11]: inactive
- Potency [6]: inactive

— PubChem BioAssay (NCATS)
